Experimental findings from PMC4336329 (PLoS ONE, 2015) are described below.

About 14,000 (4.5%) of roughly 310,000 compounds showed an effect of 50% or more. The effect is printed as a negative number. Only a selection was taken, and strong results are over-represented in it overall.
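Also: peak tail current of the secondary pulse compared with the same well before compound.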

For this experiment, the target named is human ether-à-go-go-related gene (hERG) potassium channel (human, UniProt Q12809). The experiment in a line: primary screen, population patch clamp on CHO cells stably expressing hERG; higher = less effect of the substance.
human ether-à-go-go-related gene (hERG) potassium channel, sequence (Q12809 whole entry, looked up): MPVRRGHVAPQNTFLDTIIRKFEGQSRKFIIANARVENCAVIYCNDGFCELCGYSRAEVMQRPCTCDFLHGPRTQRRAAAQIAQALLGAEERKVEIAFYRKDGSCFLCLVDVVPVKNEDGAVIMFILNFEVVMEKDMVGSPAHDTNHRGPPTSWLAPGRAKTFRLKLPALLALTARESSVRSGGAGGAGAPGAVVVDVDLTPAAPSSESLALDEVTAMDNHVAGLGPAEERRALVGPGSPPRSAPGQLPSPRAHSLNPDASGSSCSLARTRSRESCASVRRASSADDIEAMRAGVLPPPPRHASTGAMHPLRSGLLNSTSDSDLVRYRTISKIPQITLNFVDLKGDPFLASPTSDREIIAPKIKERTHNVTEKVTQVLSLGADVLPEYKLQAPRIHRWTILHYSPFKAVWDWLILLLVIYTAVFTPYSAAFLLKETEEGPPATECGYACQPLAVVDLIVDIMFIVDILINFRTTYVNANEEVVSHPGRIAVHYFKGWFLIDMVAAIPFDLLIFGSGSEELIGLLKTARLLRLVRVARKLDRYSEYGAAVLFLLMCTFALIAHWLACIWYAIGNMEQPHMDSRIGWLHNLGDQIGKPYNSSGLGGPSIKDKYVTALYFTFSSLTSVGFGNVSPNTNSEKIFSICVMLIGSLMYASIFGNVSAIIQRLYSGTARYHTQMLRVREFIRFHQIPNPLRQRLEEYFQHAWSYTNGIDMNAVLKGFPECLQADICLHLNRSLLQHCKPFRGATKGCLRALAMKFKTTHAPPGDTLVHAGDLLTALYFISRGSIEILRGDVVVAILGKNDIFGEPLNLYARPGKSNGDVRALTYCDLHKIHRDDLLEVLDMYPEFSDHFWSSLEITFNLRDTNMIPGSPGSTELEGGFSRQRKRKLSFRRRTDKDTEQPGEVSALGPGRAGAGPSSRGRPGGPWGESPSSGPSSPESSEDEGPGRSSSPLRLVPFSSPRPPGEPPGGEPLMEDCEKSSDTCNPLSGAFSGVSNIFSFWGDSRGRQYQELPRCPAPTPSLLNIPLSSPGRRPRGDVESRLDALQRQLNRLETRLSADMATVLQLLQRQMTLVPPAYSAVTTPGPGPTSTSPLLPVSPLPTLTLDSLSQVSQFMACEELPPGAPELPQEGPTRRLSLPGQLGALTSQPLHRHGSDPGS
Consider `CN(CC(O)COc1ccc(S(=O)(=O)N2CCOCC2)cc1)C1CCCCC1` (stereo not drawn), for which the “hERG current change (%, negative = inhibition) at 10uM” value is recorded as -6.74%.

`O=C(c1ccc(F)cc1)N1CCC(n2nnc3ccccc32)CC1`: the “hERG current change (%, negative = inhibition) at 10uM” value was -33.3%.

`Cc1ccc(Oc2ccc(OCC(=O)NC(C)C(=O)O)cc2)cc1` (stereo not drawn): the “hERG current change (%, negative = inhibition) at 10uM” value is listed as -25.1%.

With `COc1ccc(NC(=O)N2CCc3ccccc3C2)cc1OC`, the “hERG current change (%, negative = inhibition) at 10uM” value amounted to 11.3%.

Consider `C[C@]12CC[C@@H]3c4ccc(O)c(O)c4CC[C@H]3[C@@H]1CC[C@@H]2O`, for which the “hERG current change (%, negative = inhibition) at 10uM” value is reported as 15.4%.

For `O=C(c1ccccn1)C1CCCN(Cc2cn[nH]c2-c2cc3ccccc3o2)C1` (stereo not drawn), the “hERG current change (%, negative = inhibition) at 10uM” value is -70%.

`Cc1cccc(CN2CCC(C(=O)Nc3ccc(-n4nc(C)cc4C)cc3)CC2)n1`: the “hERG current change (%, negative = inhibition) at 10uM” value was -25.2%.

For `CCNC(=O)C(C)Oc1ccc(Cl)cc1Cl` (stereo not drawn), the “hERG current change (%, negative = inhibition) at 10uM” value is given as 9.68%.

On to `Cc1ccc(C)c(S(=O)(=O)N2CCN(c3nc(CN4CCOCC4)nc4sc(C)c(C)c34)CC2)c1`, for which the “hERG current change (%, negative = inhibition) at 10uM” value is -57.1%.

For the molecule `O=C(c1cccc(F)c1)N1CCN(c2cc(N3CCCCC3)c(F)cc2[N+](=O)[O-])CC1`, the “hERG current change (%, negative = inhibition) at 10uM” value stood at 0.466%.

Turning to `CCCCc1nnc(NC(=O)C2CCN(c3ncnc4sc(C)c(C)c34)CC2)s1`, the “hERG current change (%, negative = inhibition) at 10uM” value was 16.6%.

With `COc1ccc(OC)c(CN2CCC(C(=O)N(C)CCc3ccc(OC)c(OC)c3)CC2)c1.O=C(O)C(=O)O`, the “hERG current change (%, negative = inhibition) at 10uM” value is on record as -11.5%.

As for `CN(CC(=O)Nc1ccc(F)c(F)c1F)C(=O)c1ccc(=O)[nH]c1`, the “hERG current change (%, negative = inhibition) at 10uM” value came to 0.382%.

As to `CS(=O)(=O)Nc1cccc(C2=NN(S(C)(=O)=O)C(c3ccc4c(c3)OCO4)C2)c1` (stereo not drawn), the “hERG current change (%, negative = inhibition) at 10uM” value is listed as -62.3%.

In the case of `Cc1ccc2occ(CN3CC4CC(C3)c3cccc(=O)n3C4)c(=O)c2c1` (stereo not drawn), the “hERG current change (%, negative = inhibition) at 10uM” value is listed as -63.9%.

`O=C(c1ccc(-n2cnnn2)cc1)N1CCOCC1`: the “hERG current change (%, negative = inhibition) at 10uM” value is -1.64%.

With `COc1ccc(CN2CCN(Cc3c[nH]c4ccccc34)CC2CCO)c(F)c1` (stereo not drawn), the “hERG current change (%, negative = inhibition) at 10uM” value turned out to be -41.4%.

In the case of `C#CCOCOCC#CCN(CC)CC`, the “hERG current change (%, negative = inhibition) at 10uM” value came out at 3.26%.

`COC(=O)c1c(C)[nH]c(C(=O)CN(C)CC(=O)Nc2cccc(F)c2)c1C`: the “hERG current change (%, negative = inhibition) at 10uM” value is listed as -22.2%.

With `CCOc1ccc(C(O)(CCC(C)C)C(CN2CCOCC2)c2ccccc2)cc1.Cl` (stereo not drawn), the “hERG current change (%, negative = inhibition) at 10uM” value is recorded as 13.3%.

As to `Cc1sc(NC(=O)CN2CCN(c3ccccn3)CC2)c(C#N)c1C`, the “hERG current change (%, negative = inhibition) at 10uM” value stood at 2.51%.

With `O=C(CC(Nc1ccccc1)C(=O)O)c1ccccc1` (stereo not drawn), the “hERG current change (%, negative = inhibition) at 10uM” value was found to be 11.2%.

As to `C/C(N)=C(/C#N)C(=O)COC(=O)CCS(=O)(=O)c1ccccc1`, the “hERG current change (%, negative = inhibition) at 10uM” value was 12.1%.

Regarding `CC(C)OCCCNc1ncnc2c1[nH]c1ccc(F)cc12`, the “hERG current change (%, negative = inhibition) at 10uM” value was -2.39%.

In the case of `C=CCn1c(=O)/c(=C/c2ccc(Cl)cc2)s/c1=C(/C#N)c1nnc2n1CCCCC2`, the “hERG current change (%, negative = inhibition) at 10uM” value is -43%.

As to `O=C(NCCCN1CCCC1)[C@H](CSCc1ccccc1)N1Cc2ccccc2C1=O`, the “hERG current change (%, negative = inhibition) at 10uM” value is -56.8%.

Turning to `COc1cc2c(cc1OC)C(C)N(CCN1C(=O)c3ccccc3C1=O)CC2` (stereo not drawn), the “hERG current change (%, negative = inhibition) at 10uM” value is 17.5%.

Turning to `CN(Cc1cccs1)C(=O)CCCc1c[nH]c2ccccc12`, the “hERG current change (%, negative = inhibition) at 10uM” value came out at -1.49%.

Consider `CC(C)[C@H](NC(=O)C1CCN(S(=O)(=O)c2ccccc2)CC1)C(=O)NCc1ccccc1`, for which the “hERG current change (%, negative = inhibition) at 10uM” value is given as 10.2%.

As for `O=C(Cc1ccccc1[N+](=O)[O-])NCc1ccc(Cl)cc1`, the “hERG current change (%, negative = inhibition) at 10uM” value was 5.25%.

As for `Cc1nonc1CC(=O)N1CCCC(C(=O)c2ccc(Cl)cc2)C1` (stereo not drawn), the “hERG current change (%, negative = inhibition) at 10uM” value is given as -8.66%.

As to `CCN(CC1CCCN(CCc2cccc(OC)c2)C1)C(=O)c1ccoc1` (stereo not drawn), the “hERG current change (%, negative = inhibition) at 10uM” value is -70.7%.

Take `Nc1nc(SCC(=O)Nc2ccc([N+](=O)[O-])cc2Br)n[nH]1`: the “hERG current change (%, negative = inhibition) at 10uM” value was 3.65%.

Consider `CCc1ccccc1NC(=O)c1ccc(-c2csc(C)n2)cc1`, for which the “hERG current change (%, negative = inhibition) at 10uM” value worked out at -12.4%.

With `CN(C)C(=O)CCC(=O)N1CCCC(N2CCN(c3cccc(C(F)(F)F)c3)CC2)C1` (stereo not drawn), the “hERG current change (%, negative = inhibition) at 10uM” value came out at -12.3%.

For the molecule `O=C(NC(=S)Nc1ccc(CN2CCOCC2)cc1)c1ccc([N+](=O)[O-])cc1`, the “hERG current change (%, negative = inhibition) at 10uM” value is -13%.

With `COc1ccc(-n2c(CN3CCOCC3)nc3ccccc3c2=O)c(OC)c1`, the “hERG current change (%, negative = inhibition) at 10uM” value is given as 22.9%.

Regarding `CCOc1ccccc1N1CCN(C/C=C/c2ccc(N(C)C)cc2)CC1`, the “hERG current change (%, negative = inhibition) at 10uM” value is on record as -60.1%.

Turning to `CC(=O)Nc1ccc(S(=O)(=O)N2CCSC2)cc1`, the “hERG current change (%, negative = inhibition) at 10uM” value stood at 1.65%.

For the molecule `CCN(CC)c1ccc(NC(=O)CN2CCN(CC(=O)Nc3ccccc3OC)CC2)cc1`, the “hERG current change (%, negative = inhibition) at 10uM” value worked out at -26.9%.

Consider `Cc1ccc(N2CCN(/N=C/C(Cl)=C/c3ccccc3)CC2)cc1`, for which the “hERG current change (%, negative = inhibition) at 10uM” value is given as -5.13%.

Consider `O=C(COc1ccccc1)N1CCc2ccccc2C1`, for which the “hERG current change (%, negative = inhibition) at 10uM” value is on record as 10%.

Consider `CNC(=O)CSc1nnc(-c2ccco2)n1-c1cccc(OC)c1`, for which the “hERG current change (%, negative = inhibition) at 10uM” value was determined as -0.723%.

On to `O=C(c1cc(COc2ccccc2)on1)N1CCCC(OCc2cccnc2)C1` (stereo not drawn), for which the “hERG current change (%, negative = inhibition) at 10uM” value was found to be -16.6%.

`CCN1CCN(c2ccc(S(=O)(=O)N3CCCCC3)cc2NC(=O)COc2ccc(Cl)cc2)CC1`: the “hERG current change (%, negative = inhibition) at 10uM” value was -15.2%.
